The results in this text go back to PubChem BioAssay AID1347044 (National Center for Advancing Translational Sciences (NCATS), 2019).

Molecules are shown by their SMILES. Among all 1,400 compounds or so, about 1,100 (79%) were called active. Roughly 20% stayed inconclusive and do not appear here. The call rests on the fitted dose curve. So high a share suggests a set chosen from earlier hits. A selection follows.
Potency means the concentration at half of the fitted maximal effect.

Sequence of Atrial natriuretic peptide receptor 1 (Homo sapiens) (P16066 whole entry, looked up, the tested form may be a part): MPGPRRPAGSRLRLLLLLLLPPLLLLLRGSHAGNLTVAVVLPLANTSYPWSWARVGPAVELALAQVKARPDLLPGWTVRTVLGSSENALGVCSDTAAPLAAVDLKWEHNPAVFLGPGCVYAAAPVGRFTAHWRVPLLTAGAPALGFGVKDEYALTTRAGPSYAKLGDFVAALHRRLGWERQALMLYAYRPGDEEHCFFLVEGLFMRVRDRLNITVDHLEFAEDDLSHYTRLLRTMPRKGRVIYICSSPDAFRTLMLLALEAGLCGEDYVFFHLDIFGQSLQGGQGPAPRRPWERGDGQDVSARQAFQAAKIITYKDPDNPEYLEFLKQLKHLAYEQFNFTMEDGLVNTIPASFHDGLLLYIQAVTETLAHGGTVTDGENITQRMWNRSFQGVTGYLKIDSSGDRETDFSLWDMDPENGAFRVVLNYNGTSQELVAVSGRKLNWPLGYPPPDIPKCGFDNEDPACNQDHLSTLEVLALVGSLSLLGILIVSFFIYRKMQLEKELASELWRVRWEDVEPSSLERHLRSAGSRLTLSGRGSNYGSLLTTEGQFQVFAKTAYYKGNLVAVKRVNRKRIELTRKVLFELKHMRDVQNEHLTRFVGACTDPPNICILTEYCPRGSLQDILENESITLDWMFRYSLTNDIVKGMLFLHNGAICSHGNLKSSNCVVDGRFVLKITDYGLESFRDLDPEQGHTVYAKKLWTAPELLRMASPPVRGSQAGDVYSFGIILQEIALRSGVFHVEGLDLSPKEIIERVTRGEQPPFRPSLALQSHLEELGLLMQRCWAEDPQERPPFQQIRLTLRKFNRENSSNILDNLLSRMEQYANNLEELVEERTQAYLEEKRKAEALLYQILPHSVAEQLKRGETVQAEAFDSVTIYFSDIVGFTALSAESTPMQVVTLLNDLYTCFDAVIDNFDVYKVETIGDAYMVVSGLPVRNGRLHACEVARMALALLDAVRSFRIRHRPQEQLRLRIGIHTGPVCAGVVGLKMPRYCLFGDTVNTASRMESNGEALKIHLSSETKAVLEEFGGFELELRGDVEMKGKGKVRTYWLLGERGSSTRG

The test concerns the target Atrial natriuretic peptide receptor 1 (Homo sapiens) (UniProt P16066). Briefly: Natriuretic polypeptide receptor (hNpr1) antagonism - Confirmation. Further: nearly all actives have a fitted effect of over 70% in size. Conditions: HEK293 hNpr1 cGMP GloSensor luminescence, ANP-stimulated. As for the experimental part: In order to identify small molecular compounds that inhibit the hNpr1 receptor we developed a high-throughput assay to measure inhibition of the guanylate cyclase activity of the receptor. cGMP production was measured using a circular permutated Firefly luciferase (FLuc) enzyme functionally linked to the cGMP binding domain of human phosphodiesterase 5 (GloSensor technology pGS-40F, (Fan, F. et al. 2008). The cGMP-sensor was expressed in human embryonic kidney 293 (HEK-293) cells and FLuc activity was measured after stimulation with hNrp agonist peptide. hNrp agonists activates the receptor's associated guanylyl cyclase (GC) domain producing cGMP which then binds to the GloSensor resulting in FLuc activation, the enzymatic activity of which can be measured as bioluminescence with addition of luciferin substrate. A cytotoxicity counter-screen using the HEK-hNpr1-cGMP-sensor cells was also performed on the follow-up compounds. F. Fan, B. F. Binkowski, B. L. Butler, P. F. Stecha, M. K. Lewis, K. V. Wood, Novel genetically encoded biosensors using firefly luciferase. ACS Chem Biol 3, 346-351 (2008).
PROTOCOL TABLES (as described by Inglese J, Shamu CE and Guy RK. 2007) SEQUENCE No. (e.g., 1, 2, 3, etc.); PARAMETER (e.g., Cells, Incubation, Reagent, etc.); VALUE and DESCRIPTION. GLOSENSOR PROTOCOL 1. Cells. Seed 1500 HEK293 cGMP-sensor cells expressing hNpr1 per well in 4uL into Greiner 1536-well white/solid bottom high base, tissue culture-treated plates. 2. Incubation. Incubate plated cells at 37C in 5% CO2, 95% RH overnight. 3. Reagent. Add 1uL per well GloSensor reagent from Promega (2% final concentration) or CO2 independent media vehicle control to respective columns of Greiner 1536-well plates. 4. Incubation. Incubate plated cells at room temperature for 2 h, protect from light. 5. Compounds. Library compounds and A-71915 control added at 23 nL per well, transferred by Pin Tool. 6. Incubation. Incubate plated cells for 30 min. at room temperature, protect from light. 7. Detector. GloSensor baseline pre-read luminescence measured using CCD-based camera (Viewlux). 8. Compound. Add 1uL of hNppA peptide to 0.1 nM final concentration to stimulate hNpr1 or CO2 independent media as vehicle control. 9. Incubation. Incubate treated cells at room temperature for 20 min., protect from light. 10. Detector. GloSensor post-hNppA luminescence measured using CCD-based camera (Viewlux). NOTES (numbers refer to Sequence numbers above) 1. HEK293 cells expressing hNpr1 and GIP/pGS-40F grown to 85-95% confluence (48-72 h) in T175 culture flasks (CO2 independent media supplemented with 10% FBS, 1% Pen/Strep antibiotics and 1 ug/mL puromycin). Trypsinize and harvest cells from T175 culture flasks and filter through 40 um cell strainer. Cells counted with Invitrogen Countess (30,000,000 - 50,000,000 cells/flask). Cells diluted to a final concentration of 375 cells/uL in CO2 independent media and a Millipore multidrop used to dispense 1500 cells per well (4uL/well) into 13 1536-well Greiner White/Solid bottom, high base tissue-culture treated (TC) plates and one Aurora 1536-well Black/Clear bottom, low base, TC plate (for visual inspection of cell health throughout the duration of the assay). 2. Cells incubated overnight at ambient temperature, 24 h. at 37C in 95% RH incubator protected from light, covered with metal lid with gas-exchange holes. 3. […]
As for `CCC(CC)c1cc([C@H]2CN3CC[C@H]2C[C@@H]3CNC(=O)NCc2ccccc2)nc(-c2ccncc2)n1`, the Potency is 19.3 µM (active).
Regarding `COc1cc2c(cc1OCc1ccncc1)NC(=O)C21CCN(c2ncc(F)cn2)CC1`, the Potency was 39.6 µM (active).
For `COc1cc2c(cc1Oc1cccc(N(C)C)c1)NC(=O)C21CCN(Cc2ccccn2)CC1`, the Potency was 21.7 µM (active).
The result for `COc1cc2c(cc1Oc1cccc(N(C)C)c1)NC(=O)C21CCN(c2cnccn2)CC1` reads 21.7 µM (active); that for `COc1cc2c(cc1Oc1cccc(N(C)C)c1)NC(=O)C21CCN(CCC(C)C)CC1`, 35.3 µM (active).
